# Reference: publication PMC7862700, “An all-to-all approach to the identification of sequence-specific readers for epigenetic DNA modifications on cytosine”
# How the values were obtained:
# Assay in all cases: DAPPL (digital affinity profiling via proximity ligation, sequencing); 10 mM Tris-HCl pH 7.5, 50 mM NaCl, 1 mM DTT, 4% glycerol, room temperature, 30 min; GST-TFs on glutathione beads, 16-mer random dsDNA library, 0.1% formaldehyde crosslink after washing; high values mean tight binding
# [1] = target: T1, FLI1 (Homo sapiens, UniProt Q01543 1-452); conditions: protein: recombinant; tags: N-terminal GST; dsDNA, one strand shown
# T1 sequence: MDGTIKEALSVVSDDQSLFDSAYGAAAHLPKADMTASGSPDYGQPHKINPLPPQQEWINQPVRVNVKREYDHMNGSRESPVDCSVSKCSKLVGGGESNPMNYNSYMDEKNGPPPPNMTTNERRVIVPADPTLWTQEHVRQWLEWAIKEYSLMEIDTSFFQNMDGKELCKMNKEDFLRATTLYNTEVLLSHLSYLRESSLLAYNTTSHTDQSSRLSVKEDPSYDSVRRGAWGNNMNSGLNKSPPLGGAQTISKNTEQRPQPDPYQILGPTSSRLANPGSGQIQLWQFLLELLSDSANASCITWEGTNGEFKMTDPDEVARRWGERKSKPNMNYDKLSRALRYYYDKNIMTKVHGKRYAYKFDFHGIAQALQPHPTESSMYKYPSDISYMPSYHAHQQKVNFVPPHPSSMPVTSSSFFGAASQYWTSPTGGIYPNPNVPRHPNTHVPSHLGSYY
# Outline: (§1)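 A tag-only sample was pooled with DNA-barcoded human transcription factors that had been expressed in yeast as GST fusions and captured on glutathione beads. The pools were incubated for 30 min at room temperature with 200 nmole of a random double-stranded 16-mer DNA library in Tris/NaCl/DTT/glycerol buffer, then washed, crosslinked with 0.1% formaldehyde, proximity-ligated (BsaI/T4 ligase, 1 h, 37 °C), PCR-amplified and sequenced on an Illumina NextSeq500. Binding signal is each hexamer's read frequency for a factor divided by its frequency for the tag-only sample.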
# [2] = target: T2, ELK1 (Homo sapiens, UniProt P19419 1-428); conditions: protein: recombinant; tags: N-terminal GST; dsDNA, one strand shown
# T2 sequence: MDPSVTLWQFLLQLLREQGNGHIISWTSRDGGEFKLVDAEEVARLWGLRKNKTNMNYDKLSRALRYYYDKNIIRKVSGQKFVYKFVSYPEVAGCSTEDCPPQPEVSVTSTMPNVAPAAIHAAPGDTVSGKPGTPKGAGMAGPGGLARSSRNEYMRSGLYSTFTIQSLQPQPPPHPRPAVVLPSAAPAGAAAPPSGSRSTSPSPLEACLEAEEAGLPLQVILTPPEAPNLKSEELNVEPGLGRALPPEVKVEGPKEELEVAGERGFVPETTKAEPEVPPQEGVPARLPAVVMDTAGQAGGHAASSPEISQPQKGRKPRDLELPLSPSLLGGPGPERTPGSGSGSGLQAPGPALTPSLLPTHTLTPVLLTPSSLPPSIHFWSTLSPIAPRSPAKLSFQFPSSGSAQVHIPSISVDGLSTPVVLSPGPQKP
# Outline: as §1
# [3] = target: T3, GABPA (Homo sapiens, UniProt Q06546 1-454); conditions: protein: recombinant; tags: N-terminal GST; dsDNA, one strand shown
# T3 sequence: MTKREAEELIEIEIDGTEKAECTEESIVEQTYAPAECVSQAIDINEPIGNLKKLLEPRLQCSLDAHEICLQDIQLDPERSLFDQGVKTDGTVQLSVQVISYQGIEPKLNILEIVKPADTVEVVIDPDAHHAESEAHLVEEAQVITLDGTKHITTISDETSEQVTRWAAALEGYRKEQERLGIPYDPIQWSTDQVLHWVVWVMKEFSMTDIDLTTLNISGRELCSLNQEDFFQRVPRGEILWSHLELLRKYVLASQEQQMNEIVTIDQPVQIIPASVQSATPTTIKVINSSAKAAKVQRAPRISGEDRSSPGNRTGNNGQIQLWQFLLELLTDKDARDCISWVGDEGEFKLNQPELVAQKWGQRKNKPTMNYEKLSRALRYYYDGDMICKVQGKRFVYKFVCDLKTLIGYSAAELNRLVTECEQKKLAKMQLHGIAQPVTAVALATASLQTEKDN
# Outline: as §1
# [4] = target: T4, ERG (Homo sapiens, UniProt P11308 1-479); conditions: protein: recombinant; tags: N-terminal GST; dsDNA, one strand shown
# T4 sequence: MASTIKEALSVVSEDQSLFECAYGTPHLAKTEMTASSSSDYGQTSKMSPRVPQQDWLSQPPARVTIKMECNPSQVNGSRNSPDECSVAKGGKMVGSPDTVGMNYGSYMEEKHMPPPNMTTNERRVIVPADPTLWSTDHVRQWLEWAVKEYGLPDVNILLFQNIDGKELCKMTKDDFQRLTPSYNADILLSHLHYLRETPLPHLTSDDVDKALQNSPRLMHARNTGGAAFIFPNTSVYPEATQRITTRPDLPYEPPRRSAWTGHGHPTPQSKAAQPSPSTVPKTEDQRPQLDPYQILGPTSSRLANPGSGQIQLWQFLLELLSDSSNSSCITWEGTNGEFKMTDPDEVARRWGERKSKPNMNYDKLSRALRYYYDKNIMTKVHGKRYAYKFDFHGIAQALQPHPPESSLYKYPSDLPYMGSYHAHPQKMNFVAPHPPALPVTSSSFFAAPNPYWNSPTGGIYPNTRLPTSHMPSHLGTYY
# Outline: as §1
# [5] = target: ELF1 (Homo sapiens, UniProt P32519 1-619); conditions: protein: recombinant; tags: N-terminal GST; dsDNA, one strand shown
# Outline: as §1
# [6] = target: T5, EHF (Homo sapiens, UniProt Q9NZC4 1-300); conditions: protein: recombinant; tags: N-terminal GST; dsDNA, one strand shown
# T5 sequence: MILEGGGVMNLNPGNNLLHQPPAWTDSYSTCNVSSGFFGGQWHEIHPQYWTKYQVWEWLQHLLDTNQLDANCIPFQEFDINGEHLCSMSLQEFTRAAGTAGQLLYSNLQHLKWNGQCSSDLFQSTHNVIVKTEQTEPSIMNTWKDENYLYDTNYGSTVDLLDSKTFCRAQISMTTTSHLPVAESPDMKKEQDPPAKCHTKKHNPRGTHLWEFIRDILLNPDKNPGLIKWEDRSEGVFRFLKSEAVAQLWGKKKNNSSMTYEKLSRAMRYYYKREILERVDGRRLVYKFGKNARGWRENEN
# Outline: as §1
# [7] = target: SPI1 (Homo sapiens, UniProt P17947 1-270); conditions: protein: recombinant; tags: N-terminal GST; dsDNA, one strand shown
# Outline: as §1
# [8] = target: SPIB (Homo sapiens, UniProt Q01892 1-262); conditions: protein: recombinant; tags: N-terminal GST; dsDNA, one strand shown
# Outline: as §1
# [9] = target: T6, ELK3 (Homo sapiens, UniProt P41970 1-407); conditions: protein: recombinant; tags: N-terminal GST; dsDNA, one strand shown
# T6 sequence: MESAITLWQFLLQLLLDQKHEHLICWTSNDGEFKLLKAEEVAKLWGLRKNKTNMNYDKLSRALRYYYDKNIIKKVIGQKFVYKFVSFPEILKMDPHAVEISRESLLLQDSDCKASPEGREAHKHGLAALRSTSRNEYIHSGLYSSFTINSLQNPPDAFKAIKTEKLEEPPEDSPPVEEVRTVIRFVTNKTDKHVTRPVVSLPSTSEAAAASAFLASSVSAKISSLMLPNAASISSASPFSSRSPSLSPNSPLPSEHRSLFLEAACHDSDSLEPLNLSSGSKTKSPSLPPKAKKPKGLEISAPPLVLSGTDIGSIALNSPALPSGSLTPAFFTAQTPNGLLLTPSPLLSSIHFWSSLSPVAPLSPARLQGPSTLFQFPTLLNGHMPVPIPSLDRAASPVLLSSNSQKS
# Outline: as §1
# [10] = target: T7, FEV (Homo sapiens, UniProt Q99581 1-238); conditions: protein: recombinant; tags: N-terminal GST; dsDNA, one strand shown
# T7 sequence: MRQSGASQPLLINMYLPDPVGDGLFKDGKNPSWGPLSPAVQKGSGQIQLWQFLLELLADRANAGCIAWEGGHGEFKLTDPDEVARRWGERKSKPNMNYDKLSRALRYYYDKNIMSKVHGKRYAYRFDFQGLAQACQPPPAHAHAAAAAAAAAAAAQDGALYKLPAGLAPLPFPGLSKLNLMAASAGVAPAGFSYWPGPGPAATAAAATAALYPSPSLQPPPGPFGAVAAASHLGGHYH
# Outline: as §1
# [11] = target: ETV5 (Homo sapiens, UniProt P41161 1-510); conditions: protein: recombinant; tags: N-terminal GST; dsDNA, one strand shown
# Outline: as §1
# [12] = target: HSF1 (Homo sapiens, UniProt Q00613 1-529); conditions: protein: recombinant; tags: N-terminal GST; chain copies: 3; dsDNA, one strand shown
# Outline: as §1
# [13] = target: T8, SPIC (Homo sapiens, UniProt Q8N5J4 1-248); conditions: protein: recombinant; tags: N-terminal GST; dsDNA, one strand shown
# T8 sequence: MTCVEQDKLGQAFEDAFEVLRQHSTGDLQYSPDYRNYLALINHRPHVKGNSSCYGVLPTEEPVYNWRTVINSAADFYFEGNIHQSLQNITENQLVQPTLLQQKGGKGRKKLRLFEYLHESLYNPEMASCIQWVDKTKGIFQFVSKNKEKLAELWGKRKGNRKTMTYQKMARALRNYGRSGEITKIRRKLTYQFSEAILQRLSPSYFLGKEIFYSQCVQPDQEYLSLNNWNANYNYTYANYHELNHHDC
# Outline: as §1
# [14] = target: ELF4 (Homo sapiens, UniProt Q99607 1-663); conditions: protein: recombinant; tags: N-terminal GST; dsDNA, one strand shown
# Outline: as §1
# [15] = target: T9, ELK4 (Homo sapiens, UniProt P28324-2 1-405); conditions: protein: recombinant; tags: N-terminal GST; dsDNA, one strand shown
# T9 sequence: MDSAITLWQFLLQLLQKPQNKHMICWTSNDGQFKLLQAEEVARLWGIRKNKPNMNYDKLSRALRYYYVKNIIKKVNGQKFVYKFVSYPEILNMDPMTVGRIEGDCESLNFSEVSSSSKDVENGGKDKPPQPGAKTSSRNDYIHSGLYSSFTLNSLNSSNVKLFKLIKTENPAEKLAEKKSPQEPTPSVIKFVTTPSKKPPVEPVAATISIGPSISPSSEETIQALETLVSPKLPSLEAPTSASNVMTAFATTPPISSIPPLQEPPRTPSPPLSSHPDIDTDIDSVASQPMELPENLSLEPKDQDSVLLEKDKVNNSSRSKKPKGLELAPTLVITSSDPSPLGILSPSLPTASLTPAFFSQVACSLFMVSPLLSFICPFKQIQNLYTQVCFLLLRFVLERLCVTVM
# Outline: as §1
# [16] = target: T10, ETV2 (Homo sapiens, UniProt O00321 1-342); conditions: protein: recombinant; tags: N-terminal GST; dsDNA, one strand shown
# T10 sequence: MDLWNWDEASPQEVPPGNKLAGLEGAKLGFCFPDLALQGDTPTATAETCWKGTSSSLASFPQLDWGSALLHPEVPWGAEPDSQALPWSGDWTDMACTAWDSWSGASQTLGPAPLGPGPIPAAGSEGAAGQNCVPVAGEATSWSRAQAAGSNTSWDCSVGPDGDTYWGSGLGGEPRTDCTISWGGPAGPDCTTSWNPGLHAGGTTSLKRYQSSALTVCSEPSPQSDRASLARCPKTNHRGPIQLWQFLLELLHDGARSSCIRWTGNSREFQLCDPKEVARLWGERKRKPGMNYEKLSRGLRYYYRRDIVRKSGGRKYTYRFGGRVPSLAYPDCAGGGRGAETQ
# Outline: as §1
# [17] = target: T11, ELF3 (Homo sapiens, UniProt P78545 1-371); conditions: protein: recombinant; tags: N-terminal GST; dsDNA, one strand shown
# T11 sequence: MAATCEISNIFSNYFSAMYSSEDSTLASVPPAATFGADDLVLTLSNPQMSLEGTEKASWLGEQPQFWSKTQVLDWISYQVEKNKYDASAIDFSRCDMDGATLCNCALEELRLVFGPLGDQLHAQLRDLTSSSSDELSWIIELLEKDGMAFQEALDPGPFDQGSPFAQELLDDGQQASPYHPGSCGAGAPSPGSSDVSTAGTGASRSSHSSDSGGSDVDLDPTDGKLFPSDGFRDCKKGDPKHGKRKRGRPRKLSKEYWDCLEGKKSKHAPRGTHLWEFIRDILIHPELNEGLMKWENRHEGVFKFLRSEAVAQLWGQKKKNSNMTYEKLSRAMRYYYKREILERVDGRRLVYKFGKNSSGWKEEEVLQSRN
# Outline: as §1
# [18] = target: CRX (Homo sapiens, UniProt O43186 1-299); conditions: protein: recombinant; tags: N-terminal GST; dsDNA, one strand shown
# Outline: as §1
# [19] = target: ETV1 (Homo sapiens, UniProt P50549 1-477); conditions: protein: recombinant; tags: N-terminal GST; dsDNA, one strand shown
# Outline: as §1
# Sequence of ETV1 (P50549 whole entry): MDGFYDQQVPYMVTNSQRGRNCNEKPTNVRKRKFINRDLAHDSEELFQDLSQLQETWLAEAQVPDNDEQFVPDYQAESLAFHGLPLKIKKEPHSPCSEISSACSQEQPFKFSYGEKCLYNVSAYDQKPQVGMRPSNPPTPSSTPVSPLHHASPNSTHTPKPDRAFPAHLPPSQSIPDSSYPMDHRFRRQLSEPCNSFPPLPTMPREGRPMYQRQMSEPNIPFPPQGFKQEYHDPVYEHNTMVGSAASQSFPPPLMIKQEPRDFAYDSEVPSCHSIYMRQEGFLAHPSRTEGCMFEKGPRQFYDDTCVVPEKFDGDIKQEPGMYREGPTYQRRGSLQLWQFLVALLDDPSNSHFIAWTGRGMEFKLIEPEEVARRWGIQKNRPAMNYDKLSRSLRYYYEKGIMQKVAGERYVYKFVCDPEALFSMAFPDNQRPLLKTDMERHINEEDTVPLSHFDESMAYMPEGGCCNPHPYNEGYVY
# Sequence of ETV5 (P41161 whole entry): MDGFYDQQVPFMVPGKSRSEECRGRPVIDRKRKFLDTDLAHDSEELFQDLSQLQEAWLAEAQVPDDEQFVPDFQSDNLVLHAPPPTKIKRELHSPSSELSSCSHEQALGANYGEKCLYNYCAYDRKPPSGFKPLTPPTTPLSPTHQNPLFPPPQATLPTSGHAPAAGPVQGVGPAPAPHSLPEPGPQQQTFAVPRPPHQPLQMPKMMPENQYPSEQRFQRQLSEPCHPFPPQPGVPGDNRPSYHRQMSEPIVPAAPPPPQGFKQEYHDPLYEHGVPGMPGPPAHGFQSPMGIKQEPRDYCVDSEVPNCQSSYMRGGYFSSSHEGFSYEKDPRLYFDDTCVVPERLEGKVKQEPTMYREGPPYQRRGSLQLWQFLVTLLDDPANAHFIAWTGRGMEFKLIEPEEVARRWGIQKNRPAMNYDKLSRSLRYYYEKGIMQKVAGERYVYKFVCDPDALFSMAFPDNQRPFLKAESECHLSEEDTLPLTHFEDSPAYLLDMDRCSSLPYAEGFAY
# Sequence of ELF1 (P32519 whole entry): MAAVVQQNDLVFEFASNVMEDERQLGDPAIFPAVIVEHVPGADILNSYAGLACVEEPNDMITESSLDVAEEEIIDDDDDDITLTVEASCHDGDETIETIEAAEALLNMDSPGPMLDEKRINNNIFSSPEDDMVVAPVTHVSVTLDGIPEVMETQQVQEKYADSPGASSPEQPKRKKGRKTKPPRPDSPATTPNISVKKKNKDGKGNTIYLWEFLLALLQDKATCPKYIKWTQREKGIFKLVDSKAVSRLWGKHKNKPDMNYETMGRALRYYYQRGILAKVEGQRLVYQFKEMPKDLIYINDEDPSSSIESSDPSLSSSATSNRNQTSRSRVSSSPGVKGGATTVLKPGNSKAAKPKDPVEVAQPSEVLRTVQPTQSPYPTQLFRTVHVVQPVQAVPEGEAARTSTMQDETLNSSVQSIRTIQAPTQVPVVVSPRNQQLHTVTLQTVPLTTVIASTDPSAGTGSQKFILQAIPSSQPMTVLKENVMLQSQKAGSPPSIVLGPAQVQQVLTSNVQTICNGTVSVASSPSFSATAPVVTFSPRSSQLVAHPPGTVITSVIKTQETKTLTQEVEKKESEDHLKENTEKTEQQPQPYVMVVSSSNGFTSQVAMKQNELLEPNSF
# Sequence of CRX (O43186 whole entry): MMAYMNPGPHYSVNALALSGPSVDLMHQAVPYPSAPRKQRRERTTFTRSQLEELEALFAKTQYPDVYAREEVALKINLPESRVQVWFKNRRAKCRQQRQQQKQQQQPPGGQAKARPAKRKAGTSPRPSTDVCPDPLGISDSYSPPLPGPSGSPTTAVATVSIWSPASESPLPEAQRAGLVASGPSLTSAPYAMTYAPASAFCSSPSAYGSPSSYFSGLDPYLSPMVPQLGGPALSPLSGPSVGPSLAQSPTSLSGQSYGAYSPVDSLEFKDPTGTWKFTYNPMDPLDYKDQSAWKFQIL
# Sequence of ELF4 (Q99607 whole entry): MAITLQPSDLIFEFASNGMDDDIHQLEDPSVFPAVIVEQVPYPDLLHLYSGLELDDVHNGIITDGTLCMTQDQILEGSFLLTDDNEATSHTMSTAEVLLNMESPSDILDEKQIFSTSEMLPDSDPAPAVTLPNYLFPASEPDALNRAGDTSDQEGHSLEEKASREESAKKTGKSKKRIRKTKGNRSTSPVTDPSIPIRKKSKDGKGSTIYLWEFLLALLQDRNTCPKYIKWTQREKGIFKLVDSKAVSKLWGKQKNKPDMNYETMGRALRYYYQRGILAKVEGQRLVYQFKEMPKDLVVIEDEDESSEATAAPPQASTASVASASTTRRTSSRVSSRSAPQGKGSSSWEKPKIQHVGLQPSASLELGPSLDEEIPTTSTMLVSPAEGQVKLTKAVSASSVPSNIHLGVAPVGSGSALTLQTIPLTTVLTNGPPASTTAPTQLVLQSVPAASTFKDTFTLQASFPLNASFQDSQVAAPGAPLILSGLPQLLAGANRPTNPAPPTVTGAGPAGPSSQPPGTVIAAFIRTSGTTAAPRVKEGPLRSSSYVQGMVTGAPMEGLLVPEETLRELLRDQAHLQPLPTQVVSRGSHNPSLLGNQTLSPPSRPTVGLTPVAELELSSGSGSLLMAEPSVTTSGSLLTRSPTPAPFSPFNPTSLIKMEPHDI
# Sequence of SPIB (Q01892 whole entry): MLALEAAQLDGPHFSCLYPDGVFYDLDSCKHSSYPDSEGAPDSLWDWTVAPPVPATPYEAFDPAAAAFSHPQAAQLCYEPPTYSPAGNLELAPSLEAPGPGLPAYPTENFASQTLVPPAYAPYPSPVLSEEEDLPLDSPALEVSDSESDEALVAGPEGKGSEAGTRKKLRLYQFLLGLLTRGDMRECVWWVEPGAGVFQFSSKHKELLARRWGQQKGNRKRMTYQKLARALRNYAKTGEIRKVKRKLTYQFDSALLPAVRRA
# Sequence of HSF1 (Q00613 whole entry): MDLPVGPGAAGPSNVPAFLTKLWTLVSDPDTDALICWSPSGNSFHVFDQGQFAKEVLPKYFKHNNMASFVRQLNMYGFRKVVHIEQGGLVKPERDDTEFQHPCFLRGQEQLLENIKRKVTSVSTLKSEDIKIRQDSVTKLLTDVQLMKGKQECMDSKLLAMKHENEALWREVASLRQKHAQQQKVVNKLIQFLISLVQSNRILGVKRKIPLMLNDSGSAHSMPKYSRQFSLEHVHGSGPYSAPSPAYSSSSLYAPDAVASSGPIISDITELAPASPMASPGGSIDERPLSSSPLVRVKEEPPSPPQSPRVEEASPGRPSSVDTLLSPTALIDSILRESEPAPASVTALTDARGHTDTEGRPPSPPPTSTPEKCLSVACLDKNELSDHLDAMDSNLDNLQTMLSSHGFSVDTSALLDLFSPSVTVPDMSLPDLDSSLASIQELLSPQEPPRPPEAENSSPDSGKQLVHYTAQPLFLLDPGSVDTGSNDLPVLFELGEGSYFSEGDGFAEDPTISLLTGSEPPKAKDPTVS
sequence,measurement,setting,value
CTCACG,binding signal,[1],"1.36 fold enrichment (6-mer frequency, TF over GST control)"
same,binding signal,[2],"1.33 fold enrichment (6-mer frequency, TF over GST control)"
same,binding signal,[3],"1.33 fold enrichment (6-mer frequency, TF over GST control)"
same,binding signal,[4],"1.33 fold enrichment (6-mer frequency, TF over GST control)"
same,binding signal,[5],"1.25 fold enrichment (6-mer frequency, TF over GST control)"
same,binding signal,[6],"1.31 fold enrichment (6-mer frequency, TF over GST control)"
same,binding signal,[7],"1.22 fold enrichment (6-mer frequency, TF over GST control)"
same,binding signal,[8],"1.32 fold enrichment (6-mer frequency, TF over GST control)"
same,binding signal,[9],"1.41 fold enrichment (6-mer frequency, TF over GST control)"
same,binding signal,[10],"1.32 fold enrichment (6-mer frequency, TF over GST control)"
same,binding signal,[11],"1.4 fold enrichment (6-mer frequency, TF over GST control)"
same,binding signal,[12],"1.14 fold enrichment (6-mer frequency, TF over GST control)"
same,binding signal,[13],"1.31 fold enrichment (6-mer frequency, TF over GST control)"
same,binding signal,[14],"1.33 fold enrichment (6-mer frequency, TF over GST control)"
same,binding signal,[15],"1.35 fold enrichment (6-mer frequency, TF over GST control)"
same,binding signal,[16],"1.35 fold enrichment (6-mer frequency, TF over GST control)"
same,binding signal,[17],"1.26 fold enrichment (6-mer frequency, TF over GST control)"
same,binding signal,[18],"1.08 fold enrichment (6-mer frequency, TF over GST control)"
same,binding signal,[19],"1.22 fold enrichment (6-mer frequency, TF over GST control)"
